# From PubChem BioAssay
# For part of these data: Results with a measured potency or affinity are listed apart. Calls of active or inactive are those of the source.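 Rule for the calls, unless noted: active = fitted half-maximal concentration within 10 nM to 100 µM, steepness 0.5 to 2, significant signal drop, low assay interference; inactive = the rest.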
# Tests used:
# [1] = molecular target: Cell division control protein 42 homolog (Homo sapiens) (UniProt P60953); experiment: inhibition of fluorescent GTP binding to constitutively active Cdc42 – biochemical, multiplex bead flow cytometry, Bodipy-FL-GTP, dose response (AID 1333;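 active = fitted half-maximal concentration within the tested dose range, moderate curve steepness, a statistically real signal drop, and little compound fluorescence or tag-binding interference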)
# Cell division control protein 42 homolog (Homo sapiens), sequence (P60953 whole entry, looked up): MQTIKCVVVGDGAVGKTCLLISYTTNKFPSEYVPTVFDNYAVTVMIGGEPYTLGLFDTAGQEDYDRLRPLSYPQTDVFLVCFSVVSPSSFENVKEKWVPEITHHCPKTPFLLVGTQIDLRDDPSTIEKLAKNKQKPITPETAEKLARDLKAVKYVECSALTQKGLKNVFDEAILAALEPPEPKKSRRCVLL
# [2] = molecular target: Cell division control protein 42 homolog (Homo sapiens) (UniProt P60953); experiment: inhibition of fluorescent GTP binding to wildtype Cdc42 – biochemical, multiplex bead flow cytometry, Bodipy-FL-GTP, dose response (AID 1334;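 active = fitted half-maximal concentration within the tested range, moderate curve steepness, significant signal drop, and little compound fluorescence or bead-linkage interference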); details: bead-based flow cytometry, Bodipy-FL-GTP binding to GST-Cdc42; at 100 µM (top of the series) unless noted
# [3] = molecular target: GTPase HRas (Homo sapiens) (UniProt P01112); experiment: Ras wt fluorescent GTP loading blockade – biochemical, wildtype, multiplex bead flow cytometry, dose response (AID 1335); details: bead-based flow cytometry, Bodipy-GTP binding to GST-Ras; at 100 µM (top of the series) unless noted
# GTPase HRas (Homo sapiens), sequence (P01112 whole entry, looked up): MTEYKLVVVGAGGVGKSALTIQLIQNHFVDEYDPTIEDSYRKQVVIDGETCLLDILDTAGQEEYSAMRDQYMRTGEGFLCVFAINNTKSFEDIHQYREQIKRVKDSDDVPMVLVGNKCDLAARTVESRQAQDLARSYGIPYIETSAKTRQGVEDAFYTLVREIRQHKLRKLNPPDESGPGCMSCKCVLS
# [4] = tested on: Ras-related protein Rab-7a (dog), GTP binding; experiment: blockers of fluorescent GTP binding to Rab7 – biochemical, wildtype, multiplex bead flow cytometry, dose response (AID 1336; call rule not given here)
# [5] = molecular target: Ras-related C3 botulinum toxin substrate 1 (Homo sapiens) (UniProt P63000); experiment: inhibition of wildtype Rac1 nucleotide loading – biochemical, multiplex bead flow cytometry, dose response (AID 1340;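 active = dose curve with midpoint inside tested range, moderate steepness, plateau gap beyond fit error, low compound glow and bead-link interference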); details: GST-Rac1 beads, Bodipy-FL-GTP binding; at 100 µM (top of the series) unless noted
# [6] = molecular target: GTPase HRas (Homo sapiens) (UniProt P01112); experiment: blockade of GTP loading onto mutant Ras – biochemical, activated mutant, multiplex bead flow cytometry, dose response (AID 1341;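 active = dose-response curve with midpoint inside the tested range, moderate steepness, significant amplitude and little compound fluorescence or bead-attachment interference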;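 note: GST-tagged constitutively activated Ras mutant immobilized on beads and multiplexed with other GTPases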)
Compound,outcome [1],"fluorescence, percent of control (lower = inhibition) [2]","GTP binding, percent of control [3]",outcome [4],"GTP binding signal, raw median fluorescence (lower = inhibition) (MCF (arbitrary fluorescence units)) [5]",outcome [6]
Fc1cccc(CSc2ccc3nnc(-c4cccnc4)n3n2)c1,inactive,33.8%,73.3%,inactive,183,inactive
Cc1nc2cccc(C)n2c(=O)c1Cl,inactive,38.6%,83.8%,inactive,255,inactive
S=C(Nc1ccc(Oc2ccccc2)cc1)NC1CCCCCC1,inactive,28%,87.3%,inactive,300,inactive
Cc1sc2nc3c4ccccc4c(NCc4ccco4)nn3c(=O)c2c1C,inactive,94%,104%,inactive,123,inactive
O=C(O)c1cc2ccccc2nc1OCc1ccccc1,inactive,49.1%,200%,inactive,46.4,inactive
COc1ccc(OCCSc2nc3nc(C)cc(C)n3n2)cc1,inactive,45.5%,87.4%,inactive,178,inactive
O=C(O)C1C(C(=O)Nc2ccc(Cl)cc2)C2C=CC1C21CC1 (stereo not drawn),inactive,86.8%,149%,inactive,173,inactive
CC(=O)NC1CC2CCCC(C1)N2C(=O)Nc1ccccc1 (stereo not drawn),inactive,88.1%,152%,inactive,217,inactive
CCOC(=O)CCCCC(=O)c1[nH]c(=O)[nH]c1CSc1nnc2c3cc(Br)ccc3n(C)c2n1,inactive,34.4%,80.3%,inactive,167,inactive
Cc1noc(NS(=O)(=O)c2ccc(NC(=O)CSc3nnc4c(n3)[nH]c3ccccc34)cc2)c1C,inactive,21.2%,32.7%,inactive,41.2,inactive
CC1=C(C)CC(C(=O)c2cc(C)ccc2C)C(C(=O)O)C1 (stereo not drawn),inactive,57.3%,88.3%,inactive,31,inactive
CCOC(=O)/C=C1\SCC(=O)N1CCOc1cccc(Br)c1,inactive,94.9%,164%,inactive,185,inactive
COC(=O)c1c(N2C(=O)[C@H]3[C@@H](C2=O)[C@]2(C(=O)Nc4c(C)cc(C)cc42)N2CCC[C@@H]32)sc(C)c1C,inactive,45.1%,97.2%,inactive,238,inactive
Cc1c(Cl)cccc1NS(=O)(=O)c1ccc2c(c1)C1C=CCC1C(c1ccc(C(=O)O)cc1)N2 (stereo not drawn),inactive,22.3%,72.9%,inactive,222,inactive
CCCOc1ccc(C(CC(=O)O)NC(=O)c2sc3ccccc3c2Cl)cc1 (stereo not drawn),inactive,28.6%,78.9%,inactive,258,inactive
O=C(O)CSc1ccc2nnc(-c3cccnc3)n2n1,inactive,35.6%,73.9%,inactive,151,inactive
O=C(O)/C=C/c1cn(Cc2ccccc2)nc1-c1ccccc1,inactive,101%,72.4%,inactive,175,inactive
Cn1c(N/N=C/c2cccs2)nc2c1c(=O)n(Cc1ccccc1)c(=O)n2C,inactive,39.1%,51.7%,inactive,143,inactive
Cc1cc2ncn(CCC(=O)NC(C)(C)C)c2cc1C,inactive,40%,88.1%,inactive,320,inactive
Cc1nc(NC(=O)/C=C/c2ccc(Cl)cc2Cl)sc1C(=O)N(C)C,inactive,45%,61.1%,inactive,182,inactive
C=CCNC(=O)c1cc2c(=O)n3cc(C)ccc3nc2nc1NCC1CCCO1 (stereo not drawn),inactive,51.6%,58.6%,inactive,226,inactive
COc1cccc(C(=O)O)c1OCc1c(C)cccc1C,inactive,58.8%,204%,inactive,54.1,inactive
O=c1c2ccc([N+](=O)[O-])cc2ncn1Cc1ccccc1C(F)(F)F,inactive,34.8%,72.7%,inactive,141,inactive
COc1cc(/C=N/NC(=O)c2cc3ccccc3cc2O)ccc1OCCN1CCCCC1,inactive,39.4%,91.1%,inactive,328,inactive
CCc1ccc(Cn2nnc(C(=O)O)c2C(=O)O)cc1,inactive,58.5%,82.3%,inactive,30.7,inactive
CCN(CC)S(=O)(=O)c1ccc2c(c1)c(=O)c(C(=O)N1CCc3ccccc3C1)cn2C,inactive,96.7%,172%,inactive,225,inactive
COc1ccc2c(C)cc3nncn3c2c1,inactive,51.4%,92.8%,inactive,202,inactive
CCC(C)(C)c1ccc(OCCCC[n+]2ccccc2)c(C(C)(C)CC)c1,inactive,32.7%,78.7%,inactive,278,inactive
